PLK1 PBD inh = PLK1 (human) polo-box domain binding inhibition; P53350; Plk1 PBD binding of FITC phosphopeptide, fluorescence polarization; Potency, µM, usual class: inhibitors; actives 2.8% (n = 360,000); further: series mostly up to about 57 µM; nearly all actives have a fitted effect of over 65% in size
HP1b chromo inh = inhibitors of HP1-beta chromodomain binding to methylated histone tails; P83916; Potency, µM (top dose mostly 114 µM), hits mostly inhibitors; actives 0.56% (n = 390,000); AlphaScreen HP1-beta / biotin-H3K9me3 peptide binding; further: nearly all actives have a fitted effect of over 70% in size
Target sequence (P83916 whole entry, looked up): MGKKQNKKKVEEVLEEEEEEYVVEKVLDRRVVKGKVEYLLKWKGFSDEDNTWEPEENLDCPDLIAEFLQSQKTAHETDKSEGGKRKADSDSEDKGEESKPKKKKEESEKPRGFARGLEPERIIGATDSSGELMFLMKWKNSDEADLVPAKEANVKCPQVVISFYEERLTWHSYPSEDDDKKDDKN
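Compound inhibition of the preformed complex between 50 nM HP1-beta and 50 nM biotinylated H3K9me3 peptide was read by AlphaScreen. Buffer was PBS pH 7.4 with 0.01% Tween-20. Incubations ran 30 min at room temperature, with 10 ug/mL donor/acceptor beads.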
VDR inhibitor = vitamin D3 receptor (human) inhibition | VDR-SRC2-3 peptide fluorescence polarization, 2 h | actives 0.93% (n = 400,000) | Potency, µM, actives largely listed as inhibitors
Target sequence (P11473 whole entry, looked up): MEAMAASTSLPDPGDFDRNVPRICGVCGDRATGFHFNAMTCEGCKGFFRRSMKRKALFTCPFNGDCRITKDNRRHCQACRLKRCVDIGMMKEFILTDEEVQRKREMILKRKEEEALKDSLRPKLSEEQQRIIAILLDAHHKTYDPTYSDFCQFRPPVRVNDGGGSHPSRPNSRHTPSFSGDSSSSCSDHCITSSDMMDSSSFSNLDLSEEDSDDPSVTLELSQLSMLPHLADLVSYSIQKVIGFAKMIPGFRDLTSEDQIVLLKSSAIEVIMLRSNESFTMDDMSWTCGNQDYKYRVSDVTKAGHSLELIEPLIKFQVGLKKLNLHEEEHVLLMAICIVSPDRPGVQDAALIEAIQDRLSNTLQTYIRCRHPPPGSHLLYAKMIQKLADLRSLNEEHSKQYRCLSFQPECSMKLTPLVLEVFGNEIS
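FP read-out; VDR + SRC2-3 coactivator peptide; 23 nl compound by pintool; 2 h RT incubation; reagents held at 4 deg C, protected from light.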
L3MBTL1 block = inhibitors of human L3MBTL1 | AlphaScreen L3MBTL1–H3K9me1 peptide binding | AID 485360 | actives 0.66% (n = 230,000) | Q9Y468 | Potency, µM (titrated, usually from 57.1 µM), actives largely listed as inhibitors; further: nearly all actives have a fitted effect of over 60% in size
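Displacement of a biotinylated histone H3(1-15) peptide monomethylated at Lys9 (75 nM) from L3MBTL1 (50 nM) was measured by AlphaScreen after a 30 min room-temperature compound incubation; cefsulodin titration served as intraplate control.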
BAZ2B block = blocks human BAZ2B. actives 4.4% (n = 360,000). AID 504333. AlphaScreen BAZ2B-H3K14Ac peptide displacement. Potency, µM (highest dose often 114 µM), actives largely listed as inhibitors. Q9UIF8; further: nearly all actives have a fitted effect of over 60% in size
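BAZ2B 50 nM plus b-H3(5-23)K14Ac 50 nM, PBS pH 7.4/0.01% Tween-20, 30 min RT; compound added (max 110 uM), 30 min RT; streptavidin donor/Ni-chelate acceptor beads 10 ug/mL final, 20 min dark; AlphaScreen read.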
JMJD2A Tudor inh = blocks the human JMJD2A Tudor domain. AlphaScreen JMJD2A-Tudor / H3K4me3 peptide binding. O75164. Potency, µM (top dose mostly 114 µM), most hits filed as inhibitors. actives 4.4% (n = 390,000); further: nearly all actives have a fitted effect of over 50% in size
A number is an active result; i = inactive; ? = inconclusive; nt = no result shown; ! = not confirmed by another sample; [ ] = remark or other dose. Most compounds without a hit are left out; they make up all but 6.9% or so of the library. The call rests on the fitted dose curve; in most records, active means well fitted curve in the direction sought with a large enough effect; inconclusive means small, poorly fitted or top-dose-only effect, or another doubt; inactive means no such curve, though single readings can be large; an effect the other way counts as inactive or inconclusive.

SMILES	PLK1 PBD inh	HP1b chromo inh	VDR inhibitor	L3MBTL1 block	BAZ2B block	JMJD2A Tudor inh
C/C(=N/NS(=O)(=O)c1cc(C)ccc1C)c1ccncc1	15µM	i	?	nt	i	i
CN(C)c1ccc(/C(=N\O)C(F)(F)F)cc1	i	i	i	i	i	i
CCn1c(O)c(/C=N/n2cnnc2)sc1=S	i	i	i	i	?	56µM
Cc1cccc(NC(=O)CN2C(=O)CCSc3ccc(S(=O)(=O)N4CCOCC4)cc32)c1C	?	i	i	nt	i	50.1µM
CC(C)CNCC1OCc2ccccc2CO1	i	i	i	nt	i	i
C=CCNC(=O)C1CC(=O)N(c2ccc(OCc3ccccc3Cl)cc2)C1 (centres undefined)	i	i	i	i	i	i
COc1ccccc1-c1sc2ccccc2c1-c1ccc(OCCN2CCOCC2)cc1	i	i	i	i	nt	50.1µM
Nc1nc(NC(=O)Cc2ccccc2)nn1-c1ccccc1	i	i	i	i	32µM	?
O=C1c2ccccc2-c2onc3c(N4CCN(C5CCCCC5)CC4)cc(NCCO)c1c23	nt	?	i	nt	32µM	?
CC1C(=O)NN=C1C(=O)N/N=C/c1ccco1 (centres undefined)	27µM	i	i	i	nt	i[11.4 µM]
Cc1cccc(C)c1NC(=O)C(=O)NCC(c1cccnc1)N1CCc2ccccc21 (centres undefined)	nt	i	i	nt	i	i
O=C1CCCCCN1Cc1ccccc1	29.9µM	i	i	?	i	i[11.4 µM]
COC(=O)C1=COC(OC2OC(CO)C(O)C(O)C2O)C2C1C=CC2(O)CO (centres undefined)	i	20µM	i	nt	28µM	35µM
COc1ccc(N2CCC(CNC(=S)Nc3c(C)cc(C)cc3C)C2)cc1 (centres undefined)	11.9µM	7.08µM	i	nt	20µM	35.5µM
Cc1ccc(-c2cc(C(F)(F)F)n3nc(C(=O)Nc4ccc(Cl)c(C(F)(F)F)c4)cc3n2)cc1	nt	i	i	nt	i	i
COc1cc(/C=C2/SC(=NCc3ccccc3)N(Cc3ccccc3)C2=O)ccc1O	i	i	i	nt	i	i
Cc1c(C)n(C)c2ccc(C(=O)NCCCN3CCCC3)cc12	i	i	i	nt	?	?
CCOc1ccc(N2C(=O)CS/C2=C(\C(Cl)=C(Cl)Cl)[N+](=O)[O-])cc1	i	i	i	nt	50.1µM	5.01µM
Cc1ccc(S(=O)(=O)N2CCCc3cc(NS(=O)(=O)c4ccc(F)c(C)c4)ccc32)cc1	nt	i	i	nt	i	i
O=C(Nc1ccc(N2CCCC2)c(Cl)c1)c1ccc([N+](=O)[O-])o1	i	?	i	nt	17.8µM	44.7µM
CNc1ncncc1-c1ccccc1C	nt	nt	70.8µM	nt	nt	nt
Cc1ccc(-n2nc(C)c3c(C(=O)Nc4ccc(C)cc4Cl)cc(C)nc32)cc1	nt	i	i	nt	i	i
Cc1ccc(NC(=O)COC(=O)C2CC(=O)N(Cc3ccccc3)C2)cc1S(=O)(=O)N(C)C (centres undefined)	i	i	i	i	i	i
COc1ccc(NC(=S)N2CCCN(Cc3cccc(Cl)c3)C2)cc1	i	i	i	nt	?	?
CC(C)C[C@@]12C(=O)N(c3cccc(F)c3)C(=O)N1[C@H](c1ccc(F)cc1)[C@@H]1C(=O)N(C3CCCCC3)C(=O)[C@@H]12	i	i	i	i	i	i
SMILES	PLK1 PBD inh	HP1b chromo inh	VDR inhibitor	L3MBTL1 block	BAZ2B block	JMJD2A Tudor inh
COc1ccc(Cc2nnc(NC(=O)Nc3ccc(F)cc3)s2)cc1OC	19µM	i	?	nt	i	?
Cn1c(N)c(C#N)c2c(c1=S)CSC(C)(C)C2	i	i	i	i	i	79µM
O=C(CNCc1ccccn1)Nc1cc(C(F)(F)F)ccc1N1CCOCC1	i	i	i	i	45µM	45µM
Cc1ccc(N2C(=O)c3ccccc3C2=O)c(C)c1	nt	nt	nt	nt	nt	i
O=C(Nc1ccc(OC(F)(F)F)cc1)C1CCN(S(=O)(=O)c2ccc3[nH]c(=O)ccc3c2)CC1	nt	i	i	nt	i	i
Cc1ccccc1NC(=O)COC(=O)CCc1ccccc1	5.97µM	i	i	i	i	i
COc1cc(NCc2ccccc2O)c2ncccc2c1	i	i	i	?	?	i
Cn1c(C23CC4CC(CC(C4)C2)C3)n[nH]c1=S	i	i	i	i	i	5.62µM
CCOc1ccccc1NC(=O)CN(C)S(=O)(=O)c1ccc(C(=O)N2CCOCC2)s1	nt	i	i	nt	i	i
Cn1cc(S(=O)(=O)c2ccccc2)c(=O)c2cc(Cl)ccc21	26.7µM	i	?	nt	i	?
O=C(NC(=S)Nc1ccccc1N1CCCC1)c1ccc(F)cc1	?	50.1µM	i	i[11.4 µM]	25.1µM	35.5µM
CN1CCC(Oc2ccccc2Sc2ccccc2)CC1	i	?	i	i	i	0.71µM
Cc1ccc(S(=O)(=O)N/N=C2/CC(c3ccccc3)Oc3ccccc32)cc1[N+](=O)[O-] (centres undefined)	11.9µM	i	i	nt	?	i
CCOC(=O)C1CCCN(C(=O)/C=C/c2ccccc2[N+](=O)[O-])C1 (centres undefined)	i	i	i	i	i	?
Cn1cc(C(=O)NCc2ccc(F)cc2)cn1	23.8µM	i	i	nt	i	i
Cc1cc(C)cc(N2C(=O)CSC23C(=O)N(CC(=O)NC2CCCCC2)c2ccccc23)c1 (centres undefined)	nt	i	i	nt	i	i
Cc1ccc(NC(=O)CCCn2c(=O)c3cccn3c3ccccc32)c(C)c1	nt	i	i	nt	i	i
CCCN1CCN(C(=S)Nc2ccc([N+](=O)[O-])cc2)CC1	?	i	i	i	i	i
N#C/C(=N\O)c1nc2ccccc2[nH]1	i	i	i	i	?	56µM
CC1=CCC(/C=N\Nc2nnc3c(n2)[nH]c2ccccc23)CC1 (centres undefined)	nt	nt	nt	i	50.1µM	nt
CC(=O)COC(=O)C1CCN(S(=O)(=O)c2cc([N+](=O)[O-])ccc2Cl)CC1	i	i	i	28µM	50µM	56µM
CC(=O)N1CCOc2cc(S(=O)(=O)Nc3c(C)cccc3C(C)C)c(Cl)cc21	nt	i	i	i	i	i
CCN(CC)c1ccc(NC(=O)c2ccccc2OCC(=O)OC)cc1	i	?	i	i	32µM	20µM
CN(C)C(CNc1ccc(C(F)(F)F)cc1[N+](=O)[O-])c1ccccc1 (centres undefined)	i	45µM	i	nt	8.9µM	35µM
CC(=O)Nc1nc2ccccc2n1CCN1CCOCC1	i	i	i	i	i	4.5µM
SMILES	PLK1 PBD inh	HP1b chromo inh	VDR inhibitor	L3MBTL1 block	BAZ2B block	JMJD2A Tudor inh
CCNC(=O)NC(=O)COC(=O)c1ccccc1SCC(=O)NC(=O)NCC	2.67µM	?	?	i	i	?
Cc1ccccc1Nc1nc(N)c(C(=O)c2ccccc2Cl)s1	nt	i	i	nt	32µM	56µM
CCCCN(C(=O)c1cccc(S(=O)(=O)N2CCCCC2)c1)C1CCS(=O)(=O)C1 (centres undefined)	i	i	i	nt	i	i
CN(C)CCOc1ccc2ccccc2c1	i	?	i	i	44.7µM	10µM
COc1ccc(-c2nc(=S)[nH][nH]2)cc1	?	79µM	79µM	i	i	2.5µM
O=C1CC(N2CCSCC2)C(=O)N1c1ccc(F)cc1 (centres undefined)	i	i	i	i	i	i
CCN(CCN(C)C)C(=O)c1ccc2c(c1NCCO)C(=O)c1ccccc1C2=O	i	?	i	nt	50µM	i

Screening data from PubChem BioAssay.
